# Pf growth 96h: Primary qHTS for delayed death inhibitors of the malarial parasite plastid, 96 hour incubation; P. falciparum luciferase reporter growth, 96 h; Potency, µM (doses to about 28.7 µM), without a hit: at the top dose activity change, negative = inhibition, hits mostly inhibitors; 6.9% of 320,000 active; AID 504834, 2011; note: % is set by controls: 0 for no effect and ±100 for the full control effect
#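 Delayed-death screen, second-generation endpoint: infected erythrocytes, 2% hematocrit, 0.05% parasitemia final; 96 hours at 37 C, 5% CO2; luciferase detection reagent; luminescence decrease equals reduced growth.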
# NS1 function inh: qHTS Assay for Inhibitors of Influenza NS1 Protein Function | Potency, µM (top dose mostly 46.1 µM), for the others: at the top dose activity, positive = more growth | 0.4% of 270,000 active; calls by dose curve; note: actives are rising curves; nearly all actives have a fitted effect of over 50% in size
#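 Recovery from NS1-induced slow growth read by OD600 in budding yeast switched to galactose assay medium (pH 6.0, -URA) at 1:100 dilution. Compound 23 nl per well; the matching strain lacking NS1 serves as control.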
# SARS PLP yeast: qHTS of Yeast-based Assay for SARS-CoV PLP | Potency, µM (highest dose often 32.9 µM), without a hit: at the top dose activity, positive = growth rescue, hits mostly activators | AID 485353, 2010 | S. cerevisiae expressing SARS-CoV PLpro, growth rescue | 0.19% of 330,000 active; calls by dose curve; note: 0% is about no effect; nearly all actives have a fitted effect of over 55% in size
# Pf growth 48h: Primary qHTS for delayed death inhibitors of the malarial parasite plastid, 48 hour incubation | P. falciparum luciferase growth in erythrocytes, 48 h | Potency, µM (doses to about 28.7 µM), for the others: at the top dose activity change, negative = inhibition, actives largely listed as inhibitors | 5.9% of 310,000 active | AID 504832, 2011; note: % is set by controls: 0 for no effect and ±100 for the full control effect
#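 A one-generation exposure of luciferase-tagged malaria parasites in RPMI 1640/Albumax erythrocyte culture, 37 C and 5% CO2. Inhibition is inferred from decreased luminescence after adding detection reagent.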
# * marks the source's active call; other numbers are inactive results; ? = inconclusive; . = not tested or not shown; [ ] = dose if it differs, or a comment. Only some compounds are listed: those with a hit (about 10% of all), similar ones and a draw of the others. Unless noted, calls come from the whole dose curve; as a rule, active = well fitted inhibition curve with a large enough effect; inconclusive = small, poorly fitted or top-dose-only effect, or another doubt; inactive = no such curve, though single readings can be large or run the other way. Potency is the fitted concentration of half-maximal effect.
SMILES,Pf growth 96h,NS1 function inh,SARS PLP yeast,Pf growth 48h
CCn1c(C)c(C(C)=O)c(N2CCCCC2)nc1=S,11.7µM*,1.8%,0.8%,-0.2%
Cc1ccc(S(=O)(=O)NCCC(=O)NNC(=O)c2ccccc2O)cc1C,7.9%,.,1.3%,-4.7%
CNC(=S)N(CCc1c(C)[nH]c2ccc(C)cc12)Cc1cc(OC)c(OC)c(OC)c1,10.4µM*,7.9%,-1.3%,0.0%
CCOc1ccc(NC(=O)CSc2nc3ccccc3nc2N2CCCC2)cc1,11.7µM*,4.1%,-0.7%,-17.0%
C=CCNC(=S)N/N=C/c1ccc(-c2ccc(OC)cc2)o1,?,1.7%,0.7%,5.22µM*
Cc1cc(NC(=O)COC(=O)CCNS(=O)(=O)c2cccc(C(F)(F)F)c2)no1,27.8%,4.9%,-0.2%,43.7%
CCC(=O)N1CCc2cc(S(=O)(=O)NCCc3ccc(S(N)(=O)=O)cc3)ccc21,?,-12.9%,26.2%,19.9%
COc1cc(CN(C)CC2CCCN(CCc3cccc(C(F)(F)F)c3)C2)ccc1O (stereo unspecified),?,0.3%,-1.5%,2.94µM*
CCCCn1c(N)c(N(CCOC)C(=O)C(C)N2C(=O)c3ccccc3C2=O)c(=O)[nH]c1=O (stereo unspecified),29.6%,.,-8.0%,19.6%
O=[N+]([O-])c1ccc(Cl)c(S(=O)(=O)NCCc2ccccn2)c1,.,.,1.3%,.
Cn1c(SCC(=O)N2CCCc3ccccc32)nnc1-c1ccccc1,?,6.1%,8.7%,?
COC(=O)C1=C(c2cccc(OCc3ccccc3)c2)C[C@@H]2CC[C@H]1N2C(=O)NCc1ccc(C(F)(F)F)cc1,5.22µM*,.,0.0%,13.1µM*
O=C(C1CCCCC1)N1CC(=O)N2CCc3ccccc3C2C1 (stereo unspecified),25.8%,4.2%,3.4%,-24.8%
CC1(C)Cc2cccc(OCC(=O)N3CCN(c4ccc(F)cc4)CC3)c2O1,?,.,0.6%,11.7µM*
Cc1ccc(NC(=O)CSc2nnnn2C2CCCC2)cc1S(=O)(=O)N1CCOCC1,8.28µM*,.,2.5%,?
CN1CCN(c2ccccc2NC(=O)C(Cc2ccccc2)n2cccc2)CC1 (stereo unspecified),?,-0.5%,26.9%,10.4µM*
CCOCCCn1c(=N)c(C(=O)NCCN2CCOCC2)cc2c(=O)n3cccc(C)c3nc21,1.47µM*,-1.3%,-0.5%,10.0%
COC(=O)C1=C(c2ccc(OCc3ccccc3)cc2)C[C@@H]2CC[C@H]1N2C(=O)NCCCc1ccccc1,?,.,-4.8%,?
Cc1ccc(C(C)C)c(OCC(=O)NN=C2CCCC(=O)C2)c1,.,.,-5.7%,.
O=C(O)CCSCc1ccc(I)cc1,.,-31.9%,.,.
CCC(C)c1ccc(S(=O)(=O)N2CCN3CCCC3C2)cc1 (stereo unspecified),-14.5%,-7.5%,0.2%,14.7%
CSc1nc2nccc(-c3ccc(-c4ccccc4)cc3)n2n1,10.4µM*,13.4%,-5.0%,.
CN1C(=O)NC(c2ccccc2[N+](=O)[O-])C2=C1CC(C)(C)CC2=O (stereo unspecified),9.28µM*,12.3%,2.5%,-7.9%[0.00184 µM]
CC(=O)C1=C(C)Nc2ncnn2C1c1ccccc1F (stereo unspecified),17.0%,4.3%,0.1%,.
COC(=O)c1ccc(C(=O)OC)c(NC(=O)CN(C)Cc2ccc(Cl)c(Cl)c2)c1,?,0.1%,-18.8%,10.4µM*
SMILES,Pf growth 96h,NS1 function inh,SARS PLP yeast,Pf growth 48h
CCCc1nnc(SCC(=O)Nc2nc(C)cs2)n1CCOC,1.0%,8.1%,-4.9%,18.4%
C[C@H](CO)N1C[C@H](C)[C@@H](CN(C)C(=O)Nc2ccc3c(c2)OCO3)Oc2c(NC(=O)Cc3ccccc3)cccc2C1=O,.,.,0.9%,.
Nc1ccc(Cl)c[n+]1Cc1cccc2cccnc12,?,-2.0%,1.7%,10.4µM*
Cc1cc(C[n+]2cc(Cl)ccc2N)c2ncccc2c1,?,6.4%,-0.2%,13.1µM*
CCOc1cc2c(C#N)c(N3CCCCC3)nc(N)c2c(N)n1,?,15.3%,-16.8%,.
COc1ccc(-c2cc(C3CCN(C(=O)OC(C)(C)C)CC3)[nH]n2)cc1,?,-7.4%,-1.1%,?
CCN(c1ccccc1)S(=O)(=O)c1ccc(C(=O)Nc2cccc(C)n2)cc1,?,.,2.8%,9.28µM*
CCOc1ccc(-c2cc(C(=O)NCCCn3ccnc3)c3cc(Br)ccc3n2)cc1,?,8.2%,1.0%,1.65µM*
C#CCn1c(S(=O)(=O)Cc2ccc(F)cc2)nc(-c2ccccc2)c1-c1ccccc1,8.28µM*,25.6%,-9.9%,?
CCNC(=S)N/N=C/c1cc(C)ccc1C,32.1%,-3.2%,?,17.8%
Cc1ccccc1NC(=O)CCNS(=O)(=O)c1ccc2c(c1)CCC(=O)N2,?,2.9%,-2.6%,33.7%
O=C(COC(=O)c1cc(S(=O)(=O)N2CCCCC2)ccc1N1CCOCC1)c1ccc(Cl)cc1,13.1µM*,.,2.5%,11.7µM*
CC1CC(C)CN(C(=O)c2ccc(CSc3nc4ccncc4[nH]3)cc2)C1 (stereo unspecified),14.0%,8.7%,12.6%,-19.8%
CCOC(=O)c1cc(C#N)c(Oc2ccc(F)cc2)nc1-c1ccccc1,33.7%,-2.3%,-6.6%,?
Cc1cc(NC(=O)CSc2nnc(-c3ccc(O)cc3)o2)no1,?,-2.1%,-1.0%,6.57µM*
CC(=O)Oc1ccc2ccccc2c1C(NC(=O)Cc1ccccc1)c1ccccc1 (stereo unspecified),?,2.3%,-10.9%,4.15µM*
CC(=O)c1cccc(CN(C)CC2CCCN(CCc3ccccc3C)C2)c1 (stereo unspecified),-26.8%,8.8%,4.0%,?
CCOc1ccc2[nH]cc(-c3csc(N)n3)c2c1,?,8.2%,0.7%,11.7µM*
CCN(CC)CCCNC(=O)Cn1cnc2sc(C)c(S(=O)(=O)N3CCC(C)CC3)c2c1=O,?,-15.4%,5.2%,15.0%
CCC(=O)N/N=C/c1ccc(-c2ccc([N+](=O)[O-])cc2)o1,10.4µM*,-4.3%,-1.4%,-2.0%
FC(F)(F)c1nc2ccccc2nc1N/N=C/c1c(Cl)cccc1Cl,-8.5%,1.6%,-0.8%,9.28µM*
COc1cc2c(Nc3ccc(Br)cc3F)ncnc2cc1OCC1CCN(C)CC1,1.51µM*,.,.,0.675µM*
O=C(NCC1CCCO1)C(c1ccc(F)cc1)N(CC1CCCO1)C(=O)c1ccc(-c2ccccc2)[nH]1 (stereo unspecified),26.4%,-8.1%,1.0%,2.08µM*
